# Where “and” joins values, the source holds several entries; their conditions need not be identical. Equal entries are not always repeated. Compounds without any hit were thinned out: in the full panel of roughly 83,000, 20% have a hit.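 Values shown are percent growth following 48 h exposure of cells in 96-well plates to a single concentration of compound; below 10 was considered active.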 Some structures have more than one record in an assay (separate samples or runs), and their calls can disagree. Calls of active or inactive are those of the source.
# Assays:
# Assay in all cases: NCI-60 one-dose screen, 48 h (100 = growth as untreated, 0 = no growth, -100 = all killed)
# Settings in all cases: 10 µM unless noted
# [1] = tested on: HCT-15 colon
# [2] = tested on: HT29 colon
# [3] = tested on: SNB-75 CNS
# [4] = tested on: SNB-19 CNS
# [5] = tested on: U251 CNS
# [6] = tested on: PC-3 prostate
# [7] = tested on: SK-MEL-5 melanoma
# [8] = tested on: UACC-62 melanoma
# [9] = tested on: SK-MEL-28 melanoma
# [10] = tested on: LOX IMVI melanoma
SMILES,growth [1],growth [2],growth [3],growth [4],growth [5],growth [6],growth [7],growth [8],growth [9],growth [10]
O=C(O)CSCc1nc2ccccc2[nH]1,112% (inactive),103% (inactive),88.7% (inactive),97.4% (inactive),109% (inactive),95.5% (inactive),108% (inactive),93.9% (inactive),105% (inactive),–
S=C(S)N1CCCC1,107% (inactive),76.7% (inactive) and 22.4% (inactive),113% (inactive) and 89% (inactive),99.1% (inactive) and 100% (inactive),85.1% (inactive) and 49% (inactive),84.7% (inactive) and 82.8% (inactive),79.7% (inactive) and 67.8% (inactive),90.9% (inactive) and 105% (inactive),95.1% (inactive) and 107% (inactive),108% (inactive) and 90.2% (inactive)
O=C(c1ccc(Cl)cc1)C(NCCO)c1ccc(Cl)cc1 (configuration not stated),99.7% (inactive) and 99% (inactive),109% (inactive) and 92.2% (inactive),90.1% (inactive) and 81.8% (inactive),101% (inactive) and 97.6% (inactive),95.9% (inactive) and 102% (inactive),81.9% (inactive) and 84.4% (inactive),91.9% (inactive) and 105% (inactive),–,–,94.8% (inactive) and 96.1% (inactive)
CCCCCCCCCCCCCCCc1cc(O)ccc1N,89.4% (inactive) and 75.6% (inactive),105% (inactive) and 107% (inactive),63.5% (inactive) and 30.1% (inactive),96.8% (inactive) and 118% (inactive),68.1% (inactive) and 81.1% (inactive),34.6% (inactive) and 22.2% (inactive),100% (inactive) and 78.6% (inactive),84.3% (inactive),106% (inactive) and 103% (inactive),34.5% (inactive) and -35.1% (active)
CCN(CC)CCNc1ccc(C)c2sc3ccccc3c(=O)c12 (tested in a mixture with another compound),14.5% (inactive) and 14.2% (inactive),1.12% (active) and 10.8% (inactive),25.6% (inactive) and 51% (inactive),41.1% (inactive) and 26.3% (inactive),18.4% (inactive) and 15.1% (inactive),50.4% (inactive) and 35.3% (inactive),-85.6% (active) and -91.5% (active),-68.8% (active) and -47.5% (active),-3.67% (active) and -6.09% (active),-17% (active) and -40.3% (active)
COc1ccc(NC(=S)Nc2ccccn2)cc1,98.6% (inactive),107% (inactive),152% (inactive),98.9% (inactive),93.6% (inactive),97.2% (inactive),98.9% (inactive),103% (inactive),110% (inactive),89.8% (inactive)
O=[N+]([O-])c1ccccc1N(S(=O)(=O)c1ccccc1)S(=O)(=O)c1ccccc1,105% (inactive) and 90.4% (inactive),109% (inactive) and 103% (inactive),96.2% (inactive),107% (inactive) and 98.6% (inactive),91.5% (inactive) and 87.8% (inactive),80.3% (inactive) and 77.7% (inactive),110% (inactive),76.1% (inactive) and 66% (inactive),115% (inactive) and 111% (inactive),98.7% (inactive) and 84.7% (inactive)
CN1CCN(Cc2occc(=O)c2O)CCN(C)CCN(Cc2occc(=O)c2O)CC1,107% (inactive) and 36% (inactive),96.3% (inactive) and 11.1% (inactive),100% (inactive),98% (inactive) and 87.6% (inactive),94.8% (inactive) and 23.1% (inactive),80.3% (inactive) and 35.6% (inactive),81.4% (inactive) and 47.8% (inactive),–,64.4% (inactive),99.1% (inactive) and 43% (inactive)
Cn1c(=O)n(-c2ccc(C(C)(C)C#N)cc2)c2c3cc(-c4cnc5ccccc5c4)ccc3ncc21,9.69% (active) and 14.5% (inactive),4.74% (active) and -10.5% (active),-30.1% (active) and -24.4% (active),14.9% (inactive) and 14.7% (inactive),8.23% (active) and 8.1% (active),13.2% (inactive) and -18% (active),-62.1% (active) and -89.1% (active),–,-1.82% (active) and 1.77% (active),1.14% (active) and 2.87% (active)
CC(CN=Cc1ccccc1O)N=Cc1ccccc1O (configuration not stated),105% (inactive) and 97.2% (inactive),115% (inactive) and 110% (inactive),104% (inactive) and 82.4% (inactive),96.1% (inactive) and 101% (inactive),96.6% (inactive) and 104% (inactive),96% (inactive) and 95.8% (inactive),102% (inactive) and 106% (inactive),–,117% (inactive) and 102% (inactive),101% (inactive) and 88.8% (inactive)
CC(=O)c1ccc2c(c1)N(CCCN1CCN(CCO)CC1)c1ccccc1S2,38.2% (inactive) and -17.3% (active),69.1% (inactive) and -22.6% (active),–,114% (inactive) and 46.4% (inactive),85.7% (inactive) and 20.6% (inactive),69.7% (inactive) and 24.2% (inactive),88.9% (inactive) and -99.1% (active),95.8% (inactive) and -58.7% (active),77.9% (inactive) and -91.7% (active),80.1% (inactive) and -85.2% (active)
O=C1c2ccccc2C(=O)N1/N=C/c1ccc2c(c1)OCO2,98.2% (inactive),94.3% (inactive),–,93% (inactive),99.8% (inactive),74.1% (inactive),105% (inactive),90.3% (inactive),103% (inactive),100% (inactive)
C[N+](C)(C)CN1C(=O)c2ccccc2C1=O,103% (inactive),99.6% (inactive),77.5% (inactive),98.5% (inactive),102% (inactive),96.4% (inactive),102% (inactive),–,98.6% (inactive),103% (inactive)
COc1cc2c(Nc3ccc(Cl)c(Cl)c3F)ncnc2cc1OCC1C[C@@H]2CN(C)C[C@@H]2C1 (some centres not stated),-89.2% (active) and -0.559% (active),-90.2% (active) and -11.5% (active),–,-93.5% (active) and 32.1% (inactive),-97.6% (active) and 13% (inactive),-57.1% (active) and 15.6% (inactive),-97.6% (active) and -97.4% (active),-86.3% (active) and -27.8% (active),-96.3% (active) and -63.1% (active),-92% (active) and -92.9% (active)
CCN(CC)CCCC(C)Nc1cnc(C(=O)Nc2cc(F)cc3cccnc23)cn1 (configuration not stated),24.5% (inactive) and -32.9% (active),11.8% (inactive) and 5.33% (active),65.7% (inactive) and -54.3% (active),83.1% (inactive) and -87.9% (active),50.3% (inactive) and -76.1% (active),61% (inactive) and -52.7% (active),70% (inactive) and -92.2% (active),–,63.2% (inactive) and 22.7% (inactive),33.3% (inactive) and -48.5% (active)
CCCCCn1sc(=O)n(Cc2ccc(CNC(=O)C(C)c3ccc(CC(C)C)cc3)cc2)c1=O (configuration not stated),101% (inactive) and -35% (active),112% (inactive) and -52.1% (active),94.3% (inactive) and -20.9% (active),98.7% (inactive) and 43.3% (inactive),87.4% (inactive) and 8.32% (active),93.7% (inactive) and -64.4% (active),101% (inactive) and -89.2% (active),–,107% (inactive) and -52.5% (active),104% (inactive) and -92.7% (active)
Nc1ccccc1SC1CC(=O)N(c2cccc3ccccc23)C1=O (configuration not stated),99% (inactive),106% (inactive),–,96.7% (inactive),97.3% (inactive),87.7% (inactive),96.7% (inactive),82.6% (inactive),96.3% (inactive),97.1% (inactive)

# Reference: PubChem BioAssay (NCI)
